Reference: ChEMBL document CHEMBL3988442, “University of Dundee, Small-Polar-MMV Screening Library” (2021)
The campaign covered roughly 69,000 compounds. About 1,000 (1.4%) showed an effect of 50% or more. For the sample, strong results were picked, then their nearest neighbours and some compounds at random.

Test system: Leishmania donovani
Test: Leishmania intramacrophage assay
Assay type: functional, organism-based
Parameters: scale not given: in the data most compounds retested in dose-response had high values

CC(=O)N1CC(=O)N(c2cnn(C)c2)CC12CCN(Cc1ccco1)C2 (stereo not given)
Percent Effect (30.3 µM, […]): 8.312%

CC(c1nc(C(C)(C)C)no1)N1CCN(C(=O)CN2CCOCC2)CC1 (stereo not given)
Percent Effect (30.3 µM, […]): 24.72%

CSC(C)(C)CNC(=O)NC1CCC1
Percent Effect (30.3 µM, […]): -4.731%

CCc1ccccc1NC(=O)NCc1nnc(SC)n1C
Percent Effect (30.3 µM, […]): 23.33%

CSc1nnc(CNC(=O)Nc2ccccc2F)n1C
Percent Effect (30.3 µM, […]): 17.43%

COc1ccccc1NC(=O)NCc1nnc(SC)n1C
Percent Effect (30.3 µM, […]): 56.86%

O=C(c1cnc2ccc(Cl)cc2c1NCc1ccco1)N1CCCCC1
Percent Effect (30.3 µM, […]): -0.01015%

Cc1nc(C)n(CC2CCCCN2CCOc2ccc(C#N)cc2)n1 (stereo not given)
Percent Effect (30 µM): 19.26%

COC(=O)NC1(C(=O)Nc2ccc(-c3ncc[nH]3)cc2)CCCC1
Percent Effect (30.3 µM, […]): 26.54%

CCc1noc(C2CCCCN2C(=O)c2cc(C)oc2C)n1 (stereo not given)
Percent Effect (30.3 µM, […]): -92.24%

Cc1ccc(C(=O)N2CCC3(CC2)COC(COc2ccccn2)C3)o1.O=C(O)C(F)(F)F (stereo not given)
Percent Effect (30 µM, 30.03 µM): -68.01%

Cc1ccc(C(=O)N2CCC3(CC2)COC(COc2cccnc2)C3)o1.O=C(O)C(F)(F)F (stereo not given)
Percent Effect (30.3 µM, […]): 59.81%

CCS(=O)(=O)N1CCC2(CC1)COC(COc1cccnc1)C2.O=C(O)C(F)(F)F (stereo not given)
Percent Effect (30.3 µM, […]): 15.1%

Cc1ccc(N2CCCC(NCC(=O)NC3CCOCC3)C2)nn1 (stereo not given)
Percent Effect (30 µM, 30.03 µM): 24.15%

CCc1nc(C2CCCN(c3nccc(N4CCCC4)n3)C2)no1 (stereo not given)
Percent Effect (30.3 µM, […]): 4.333%

CC(C)CCN1CC[C@H](c2nnc(Cc3c[nH]c4ccccc34)o2)C1
Percent Effect (30.3 µM, […]): 31.19%

CCOc1ccc(CN2CCC(c3nc(C)cc(C)n3)C2)cc1CO (stereo not given)
Percent Effect (30.3 µM, […]): 20.63%

COc1c(F)cc(-c2cccc3c2OC(CN)C3)cc1F (stereo not given)
Percent Effect (30.3 µM, […]): 78.5%

COc1cc(-c2ccc(F)c3c2OC(CN)C3)cc(OC)c1OC (stereo not given)
Percent Effect (30.3 µM, […]): 19.84%

COc1cc(-c2cccc3c2OC(CN)C3)cc(OC)c1OC (stereo not given)
Percent Effect (30.3 µM, […]): 39.45%

COc1cc(C)c(-c2ccc(F)c3c2OC(CN)C3)cc1C (stereo not given)
Percent Effect (30.3 µM, […]): 82.34%

Cc1nc(-c2cc(Cl)cc3c2OC(CN)C3)c[nH]1 (stereo not given)
Percent Effect (30.3 µM, […]): 27.22%

NCC1Cc2cccc(-c3ccc(O)c(F)c3)c2O1 (stereo not given)
Percent Effect (30.3 µM, […]): 31.37%

COc1cc(OC)cc(-c2cccc3c2OC(CN)C3)c1 (stereo not given)
Percent Effect (30.3 µM, […]): 81.48%

Cc1nc(-c2cc(F)c3c(c2)CC(CN)O3)c[nH]1 (stereo not given)
Percent Effect (30.3 µM, […]): 25.07%

COc1cc(-c2cccc3c2OC(CN)C3)ccc1O (stereo not given)
Percent Effect (30.3 µM, […]): 33.17%

NCC1Cc2cccc(-c3nccc(N4CCC(O)CC4)n3)c2O1 (stereo not given)
Percent Effect (30.3 µM, […]): 19.12%

COc1cccnc1-c1ccc(F)c2c1OC(CN)C2 (stereo not given)
Percent Effect (30.3 µM, […]): -22.62%

COc1ccc(-c2cccc3c2OC(CN)C3)cc1F (stereo not given)
Percent Effect (30.3 µM, […]): 82.3%

Cn1cnnc1C1CCCN(C(=O)c2cc(Cl)c(Cl)n2C)C1 (stereo not given)
Percent Effect (30 µM): 16.78%

Cc1ccc(N2CCCC(NCc3ccc4c(c3)OCCO4)C2)nn1 (stereo not given)
Percent Effect (30.3 µM, […]): -12.27%

CCCNC(=O)CCC(=O)N1CCC(c2n[nH]c(C3CC3)n2)CC1
Percent Effect (30.3 µM, […]): -11.33%

O=C1CCN(C(=O)NCc2ccccc2Oc2ccccc2)CCN1
Percent Effect (30.3 µM, […]): -11.56%

COc1ccc(CN2CCn3cc(CNC(=O)CC4CC4)nc3C2)cc1.O=C(O)C(F)(F)F
Percent Effect (30.3 µM, […]): -3.07%

CN1Cc2ccccc2CC1C(=O)N1CCN(CCS(C)(=O)=O)CC1 (stereo not given)
Percent Effect (30.3 µM, […]): -7.608%

COc1ccc(-c2nnsc2C(=O)N2CCC(C(N)=O)CC2)cc1
Percent Effect (30.3 µM, […]): -2.161%

O=c1[nH]cc(N2CCOCC2)c(=O)[nH]1
Percent Effect (30.3 µM, […]): -12.54%

O=C(O)C(F)(F)F.O=C(O)C(F)(F)F.O=c1ccc2c(n1Cc1cccnc1)CCN(Cc1ccoc1)CC2
Percent Effect (30.3 µM, […]): 52.28%

O=C(O)C(F)(F)F.O=C(O)C(F)(F)F.O=c1ccc2c(n1CCN1CCCC1)CCN(Cc1ccoc1)CC2
Percent Effect (30 µM, 30.03 µM): 45%

O=C(O)C(F)(F)F.O=C(O)C(F)(F)F.O=c1ccc2c(n1Cc1ccncc1)CCN(Cc1ccoc1)CC2
Percent Effect (30.3 µM, […]): 7.941%

CCN(CC)C(CNC(=O)c1ccnc(N(C)C)c1)c1ccsc1 (stereo not given)
Percent Effect (30.3 µM, […]): 1.995%

Cc1ccc(NC2CCN(C(=O)CCc3c(C)noc3C)CC2)nn1
Percent Effect (30 µM): 23.52%

Oc1ccc(-c2c(-c3ccccc3)ncn2C[C@H]2CCCN2)cc1
Percent Effect (30.3 µM, […]): 51.83%

O=C(O)c1ccccc1-c1c(-c2ccccc2)ncn1C[C@H]1CCCN1
Percent Effect (30.3 µM, […]): 31.03%

O=C(O)c1ccccc1-c1c(-c2ccccc2)ncn1CC1CCCO1 (stereo not given)
Percent Effect (30.3 µM, […]): -1.472%

CCc1ccc(C(COC)NC(=O)c2ccc(O)nc2)o1 (stereo not given)
Percent Effect (30.3 µM, […]): -7.414%

CCc1ccc(C(COC)NC(=O)c2ccc(C(N)=O)cc2)o1 (stereo not given)
Percent Effect (30.3 µM, […]): 64.18%

CCc1ccc(C(COC)NC(=O)c2ccc(NC(C)=O)cc2)o1 (stereo not given)
Percent Effect (30.3 µM, […]): -4.032%

NC(=O)CS(=O)(=O)Cc1csc(-c2ccccc2)n1
Percent Effect (30.3 µM, […]): 15.77%

Cc1nnsc1C(=O)NCCNS(=O)(=O)c1cccs1
Percent Effect (30.3 µM, […]): -23.26%
